Experimental data published in PubChem BioAssay.
Calls of active or inactive are those of the source.

How the values were obtained:
[1] = tested on: Human papillomavirus type 1a protein E7 (residues 44-93); assay: small molecules binding HPV E7 44-93 – biochemical, small-molecule microarray, residues 44-93, 635 nm fluorescence, primary screen (AID 1108); settings: fluorescence 635 nm, higher = more signal;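 also: E7 fragment applied at 1 µg/mL in TBST for 1 h at 4 C; score combines spot fluorescence with its signal to noise ratio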
[2] = hepatitis C replication reporter changes, two-sided – Huh7 cells, luciferase reporter, HCV replication inhibitor project, primary screen (AID 1109); settings: Huh7 HCV replicon luciferase reporter, 48 h; higher = more signal;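 also: huh7 hepatoma cells harbouring a luciferase neomycin HCV replicon reporter; luciferase luminescence as measure of HCV replicon replication; test concentration not given here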
[3] = molecular target: Left-right determination factor 2 (Homo sapiens) (UniProt O00292); assay: small molecules binding LEFTY2 protein – biochemical, small-molecule microarray, 635 nm fluorescence scan, primary screen (AID 1110); settings: higher = more signal
[4] = molecular target: Calmodulin-1 (Homo sapiens) (UniProt P0DP23); assay: small molecules binding calmodulin-1 with EGTA – biochemical, small-molecule microarray, Cy5-labelled CALM1, profiling panel (AID 1111); settings: Cy5-CALM1 binding fluorescence, higher = more signal;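 also: labelled calmodulin applied in Tris saline Tween buffer holding calcium plus EGTA and DTT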
[5] = molecular target: Calmodulin-1 (Homo sapiens) (UniProt P0DP23); assay: small molecules binding Ca-loaded calmodulin-1 – biochemical, small-molecule microarray, Cy5-labelled CALM1, plus calcium, artefact control for SMM control-protein annotation, profiling panel (AID 1112); settings: Cy5-CALM1 binding fluorescence, higher = more signal;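 also: score merges spot fluorescence with signal to noise from triplicate slides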
[6] = probe aWnt5a binding to arrayed compounds – biochemical, biotinylated probe, 635/667 nm fluorescence, primary screen (AID 1113); settings: small-molecule microarray, higher = more signal;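 also: score merges 667 nm fluorescence intensity with signal-to-noise per printed feature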
[7] = probe aShh binding to arrayed compounds – biochemical, biotinylated probe, 635/667 nm fluorescence, primary screen (AID 1114); settings: small-molecule microarray, higher = more signal;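 also: probe is biotin-labelled aShh protein from a stem cell growth factor screen; measures binding of labelled protein to compounds printed on the slide; score merges feature fluorescence at 667 nm with signal-to-noise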
[8] = probe aNog binding to arrayed compounds – biochemical, biotinylated probe, 635/667 nm fluorescence, primary screen (AID 1115); settings: small-molecule microarray, higher = more signal;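 also: probe is biotinylated aNog protein used at 0.15 µg/mL for 1 h at 4 C; z-score combines 667 nm fluorescence of each spot with its signal to noise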
[9] = molecular target: Torsin-1A-interacting protein 1 (Homo sapiens) (UniProt Q5JTV8); assay: compound microarray binding of lysate hLAP1 – cell lysate, small-molecule microarray, COS7 lysate, 635/667 nm fluorescence, primary screen (AID 1116); settings: 635 nm fluorescence, higher = more signal
[10] = molecular target: Alpha-bungarotoxin (Bungarus multicinctus) (UniProt P60615); assay: compounds binding labelled alpha-BTX control protein – biochemical, small-molecule microarray, Alexa647 label, 635/667 nm fluorescence, artefact control for SMM control protein annotation, profiling panel (AID 1117); settings: alpha-BTX-A647 binding fluorescence, higher = more signal
Albumin (Bos taurus) = Albumin (Bos taurus) (UniProt P02769); assay: compounds binding labelled BSA control protein – biochemical, small-molecule microarray, Alexa647 label, 635/667 nm fluorescence, artefact control for SMM control protein annotation, profiling panel (AID 1118); settings: BSA-A647 binding, fluorescence 635 nm, higher = more signal;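 also: score merges 667 nm emission intensity and signal-to-noise per printed compound spot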
[11] = probe aXIP binding to arrayed compounds – biochemical, NeuroSMM set, 635/667 nm fluorescence, primary screen (AID 1119); settings: small-molecule microarray, higher = more signal, called active from +8 up or from −8 down;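 also: probe is the protein aXip251-270 applied at 1 µg/mL to compound-printed slides; binding of probe to printed compounds measured as 667 nm fluorescence plus signal to noise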
[12] = probe aNOTCH3 binding on compound microarray – biochemical, small-molecule microarray, 635/667 nm fluorescence, primary screen (AID 1120); settings: higher = more signal;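 also: probe is a biotin-tagged antibody raised against NOTCH3 rather than NOTCH3 protein; score merges spot fluorescence near 667 nm with spot signal to noise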
[13] = probe aNOTCH2 binding on compound microarray – biochemical, small-molecule microarray, 635/667 nm fluorescence, primary screen (AID 1121); settings: higher = more signal;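 also: score merges feature fluorescence read at 667 nm with its signal to noise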
[14] = molecular target: Carbonic anhydrase 2 (Homo sapiens) (UniProt P00918); assay: compounds binding carbonic anhydrase 2 – biochemical, small-molecule microarray, Alexa647-labelled CAII, profiling panel (AID 1122); settings: CAII-A647 binding fluorescence, higher = more signal
[15] = COS7 lysate on small-molecule microarray, probe aHis, 635 nm (AID 1123); settings: COS7 cell lysate, fluorescence, higher = more signal;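 also: z-score combines 667nm fluorescence intensity with signal-to-noise per printed compound spot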
[16] = probe aLAP1 signal on lysate-treated microarray – cell lysate, small-molecule microarray, COS7 lysate, primary screen (AID 1124); settings: probe aLAP1, fluorescence, higher = more signal;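 also: lysate comes from COS7 cells expressing LAP1 and is applied at 0.3 µg/mL; score merges spot fluorescence near 667 nm with signal-to-noise over triplicate slides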
Sam68 (KHDRBS1) = assay: compounds binding KHDRBS1 protein – biochemical, small-molecule microarray, 635 nm fluorescence, primary screen (AID 1125); settings: higher = more signal;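 also: score merges 667 nm channel intensity with signal to noise over triplicate slides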
[17] = tested on: Chordin-like protein 2 (CHRDL2); assay: compounds binding chordin-like 2 – biochemical, small-molecule microarray, 635 nm fluorescence, primary screen (AID 1126); settings: fluorescence 635 nm, higher = more signal;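 also: printed compound slides probed with Chrdl2 protein at 4 µg/mL for 1 h at 4 C; score merges 667 nm emission intensity with signal to noise over three replicate slides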
[18] = molecular target: Concanavalin-A (Canavalia ensiformis) (UniProt P02866); assay: compounds binding concanavalin A lectin – biochemical, small-molecule microarray, Alexa647 label, 635 nm, artefact control for SMM control protein annotation, primary screen (AID 1127); settings: ConA-A647 binding fluorescence, higher = more signal;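 also: z combines 667 nm emission intensity with signal-to-noise across three replicate slides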
Chain of Concanavalin-A (Canavalia ensiformis) (P02866 whole entry, looked up): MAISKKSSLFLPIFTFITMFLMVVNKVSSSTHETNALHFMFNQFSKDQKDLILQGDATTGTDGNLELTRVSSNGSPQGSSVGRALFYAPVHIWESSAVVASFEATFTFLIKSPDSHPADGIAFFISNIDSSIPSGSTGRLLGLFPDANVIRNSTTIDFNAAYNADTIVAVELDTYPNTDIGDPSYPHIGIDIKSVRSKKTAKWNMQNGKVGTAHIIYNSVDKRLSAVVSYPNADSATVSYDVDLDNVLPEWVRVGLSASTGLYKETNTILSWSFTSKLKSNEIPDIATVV

Chain of Alpha-bungarotoxin (Bungarus multicinctus) (P60615 whole entry, looked up): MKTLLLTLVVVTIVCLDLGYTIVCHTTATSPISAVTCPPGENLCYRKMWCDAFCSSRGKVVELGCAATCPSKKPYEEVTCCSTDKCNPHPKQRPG
Chain of Albumin (Bos taurus) (P02769 whole entry, looked up): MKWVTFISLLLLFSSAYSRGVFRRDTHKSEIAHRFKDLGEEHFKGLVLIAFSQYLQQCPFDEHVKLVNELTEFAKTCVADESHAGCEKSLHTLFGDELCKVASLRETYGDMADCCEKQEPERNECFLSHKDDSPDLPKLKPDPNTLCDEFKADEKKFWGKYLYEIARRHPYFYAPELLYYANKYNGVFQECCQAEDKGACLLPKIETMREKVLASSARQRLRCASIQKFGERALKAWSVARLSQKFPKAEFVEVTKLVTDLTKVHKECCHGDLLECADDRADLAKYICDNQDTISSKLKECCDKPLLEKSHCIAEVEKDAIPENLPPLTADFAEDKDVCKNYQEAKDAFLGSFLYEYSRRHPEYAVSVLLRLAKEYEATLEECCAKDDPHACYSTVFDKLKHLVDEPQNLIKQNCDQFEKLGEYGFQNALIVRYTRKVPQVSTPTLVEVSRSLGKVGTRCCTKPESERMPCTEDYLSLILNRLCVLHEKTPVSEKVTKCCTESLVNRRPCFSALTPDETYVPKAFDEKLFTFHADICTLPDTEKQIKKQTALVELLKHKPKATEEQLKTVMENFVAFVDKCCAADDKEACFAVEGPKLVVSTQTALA
Chain of Torsin-1A-interacting protein 1 (Homo sapiens) (Q5JTV8 whole entry, looked up): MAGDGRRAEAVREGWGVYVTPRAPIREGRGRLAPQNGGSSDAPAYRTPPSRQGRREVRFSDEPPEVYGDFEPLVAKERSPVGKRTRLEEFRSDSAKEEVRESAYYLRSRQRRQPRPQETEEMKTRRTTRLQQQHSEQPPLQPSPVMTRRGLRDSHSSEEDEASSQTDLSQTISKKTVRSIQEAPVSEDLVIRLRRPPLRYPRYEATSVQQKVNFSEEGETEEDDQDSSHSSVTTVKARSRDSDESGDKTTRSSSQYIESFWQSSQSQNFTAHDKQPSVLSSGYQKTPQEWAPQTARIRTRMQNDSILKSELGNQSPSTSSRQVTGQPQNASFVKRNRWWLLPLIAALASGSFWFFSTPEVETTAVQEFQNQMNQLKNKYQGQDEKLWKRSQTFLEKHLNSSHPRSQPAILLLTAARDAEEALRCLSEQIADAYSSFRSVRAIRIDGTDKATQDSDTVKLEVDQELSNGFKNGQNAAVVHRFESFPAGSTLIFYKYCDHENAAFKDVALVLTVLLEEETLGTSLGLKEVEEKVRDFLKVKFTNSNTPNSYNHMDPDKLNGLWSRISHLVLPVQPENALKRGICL
Chain of Left-right determination factor 2 (Homo sapiens) (O00292 whole entry, looked up): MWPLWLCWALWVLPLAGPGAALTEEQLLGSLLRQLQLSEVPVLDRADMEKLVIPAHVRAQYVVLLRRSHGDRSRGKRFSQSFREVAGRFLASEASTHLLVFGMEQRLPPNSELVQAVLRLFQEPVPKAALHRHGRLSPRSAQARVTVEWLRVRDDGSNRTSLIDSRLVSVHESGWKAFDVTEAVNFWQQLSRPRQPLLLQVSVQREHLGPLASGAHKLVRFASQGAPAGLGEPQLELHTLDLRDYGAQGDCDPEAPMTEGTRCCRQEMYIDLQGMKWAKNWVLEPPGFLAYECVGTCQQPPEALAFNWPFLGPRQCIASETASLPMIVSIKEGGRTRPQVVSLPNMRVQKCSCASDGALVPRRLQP

| SMILES | composite z-score [1] | z-score [2] | composite z-score [3] | composite z-score [4] | composite z-score [5] | composite z-score [6] | composite z-score [7] | composite z-score [8] | composite z-score [9] | composite z-score [10] | composite z-score (Albumin (Bos taurus)) | composite Z-score [11] | composite z-score [12] | composite z-score [13] | composite z-score [14] | composite z-score [15] | composite z-score [16] | composite z-score (Sam68 (KHDRBS1)) | composite z-score [17] | composite z-score [18] |
| --- | --- | --- | --- | --- | --- | --- | --- | --- | --- | --- | --- | --- | --- | --- | --- | --- | --- | --- | --- | --- |
| O=C1C=C(c2ccccc2)C(=O)c2ccc([C@H]3Oc4ccccc4S(=O)(=O)N4CCC[C@@H]34)cc21 | -1.08 | -4.28 | -0.272 | -0.623 | -0.351 | -0.172 | -0.117 | -0.23 | -0.239 | -0.0257 | -0.878 | 0.159 (inactive) | -0.185 | -0.161 | -0.48 | -0.811 | -0.534 | -1.05 | 0.594 | -0.388 |
| O[C@@H](Cc1ccccc1)[C@@H](/C=C/C1CC1)N(CC#Cc1ccccc1)Cc1cccc(Cl)c1 | -0.55 | -1.52 | -1.61 | -0.738 | 0.352 | -0.275 | -0.147 | -0.196 | -0.565 | -0.0369 | -0.22 | 0.889 (inactive) | -0.376 | -0.117 | -0.245 | -0.359 | 0.0449 | -0.117 | -1.21 | -0.403 |
| CC(C)(C)OC(=O)CC[C@]1(C(=O)NCc2ccccc2)N=C(c2ccc(OCCCO)cc2)O[C@H]1c1ccccc1CN=[N+]=[N-] | 1.41 | -2.11 | 0.735 | 1.27 | -0.232 | 0.152 | 0.0483 | -0.0768 | 1.69 | 0.466 | 0.75 | -1 (inactive) | 0.526 | -0.127 | 0.68 | 2.45 | 0.583 | 1.3 | -0.0873 | 0.769 |
| C=CCNC(=O)[C@@H]1[C@H]2C(=O)O[C@H](c3ccccc3)[C@H](c3ccccc3)N2[C@H](c2ccc(O)cc2)[C@@]12C(=O)N(C(=O)OCCOC)c1ccc(C#CC3(O)CCCCCC3)cc12 | -1.18 | -0.0817 | -2.4 | -0.901 | -0.123 | -0.221 | -0.192 | -0.343 | -1.28 | -1.42 | -0.632 | -0.245 (inactive) | -0.416 | -0.153 | -0.742 | -0.642 | -0.547 | -0.669 | -2.57 | -0.533 |
| C=C(/C(=C/C[C@@H](OC(C)=O)c1cccc(OCCO)c1)c1cc(C(=O)OC)ccc1OC)C(C)C | 0.522 | -1.53 | 0.256 | -0.343 | -0.563 | -0.221 | -0.221 | -0.223 | 0.189 | 0.215 | 0.805 | 0.142 (inactive) | -0.0014 | -0.177 | 0.447 | 0.206 | 0.0418 | 0.531 | 0.0865 | 0.574 |
